Screening results from PubChem.
Only some compounds are listed: those with a hit (about 10% of all), similar ones and a draw of the others.
HEK cytotox: kills HEK 293 cells; HEK 293 viability, ATP luminescence (CellTiter-Glo), 48-72 h; Potency, µM (series often up to 115 µM), actives largely listed as inhibitors; actives 6.6% (n = 94,000); further: nearly all actives have a fitted effect of over 60% in size
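ATP-coupled CellTiter-Glo luminescence served as viability read-out, recorded 10 min after reagent addition at room temperature. HEK 293 cells, 250 cells/well, had been incubated with pintool-transferred compound for 48 or 72 hr at 37 degree Celsius.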
FLuc inh-1: blocks purified firefly luciferase enzyme activity | P08659 | purified P. pyralis luciferase, luminescence, biochemical | Potency, µM (doses to about 115 µM), actives largely listed as inhibitors | actives 2.5% (n = 76,000); further: nearly all actives have a fitted effect of over 65% in size
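Biochemical qHTS: compound (6-point titration) added to 10uM D-luciferin plus 10uM ATP in Tris acetate pH 7.5 buffer with Mg, Tween-20 and BSA, then purified enzyme at 10nM; light output imaged.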
GPT2 inh: blocks human glutamate pyruvate transaminase 2 | Potency, µM (top dose mostly 57.7 µM), hits mostly inhibitors | AID 1671188 | actives 0.25% (n = 100,000) | Q8TD30 | Recombinant GPT2, coupled pyruvate oxidase/HRP Amplex Red fluorescence; further: nearly all actives have a fitted effect of over 60% in size
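Inhibition is scored from Amplex Red fluorescence generated when pyruvate oxidase and HRP act on pyruvate released by GPT2. Reactions contain 10ng/uL enzyme, 250uM a-KG and 2mM L-alanine and run 30 min at room temperature.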
3T3 cytotox: kills NIH 3T3 cells; NIH 3T3 viability, CellTiter-Glo ATP luminescence, 48-72 h; Potency, µM (highest dose often 96.7 µM), actives largely listed as inhibitors; actives 4.3% (n = 94,000); AID 1345082; further: nearly all actives have a fitted effect of over 55% in size
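Luminescent ATP readout (CellTiter-Glo, 10 min RT) after 48 or 72 hr compound exposure of NIH 3T3 cells seeded at 400 cells/well in 1536-well format; quantitative HTS.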
hNpr1 antagonist: antagonists of human natriuretic peptide receptor Npr1; P16066; HEK293 hNpr1 GloSensor cGMP, ANP-stimulated luminescence; Potency, µM (highest dose often 46.3 µM), usual class: inhibitors; actives 1.6% (n = 76,000); calls by dose curve; further: nearly all actives have a fitted effect of over 60% in size
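HEK293 cells stably expressing human Npr1 and cGMP GloSensor pGS-40F, loaded 2 h with 2% GloSensor reagent, given compound 30 min at room temperature. Luminescence read before and 20 min after 0.1 nM hNppA.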
FLuc SDR no ATP: binders stabilizing firefly luciferase, without ATP. shares compounds with FLuc inh-1. Purified FLuc-C-HiBiT, Nano-Glo HiBiT luminescence, no ATP. Potency, µM (highest dose often 32.7 µM), actives largely listed as activators. actives 7.8% (n = 1,300). AID 1963318; further: nearly all actives have a fitted effect of over 55% in size
FLuc SDR ATP: firefly luciferase binding stabilization, ATP added | shares compounds with FLuc inh-1 | purified FLuc-C-HiBiT + ATP, HiBiT complementation luminescence | Potency, µM (titrated, usually from 32.7 µM), hits mostly activators | actives 8.7% (n = 1,300) | AID 1963319;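 further: signal reports ligand binding via conformational change of the enzyme rather than luciferase catalysis; nearly all actives have a fitted effect of over 55% in size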
FLuc inh-2: firefly luciferase enzyme inhibition | shares compounds with FLuc inh-1 | Potency, µM (top dose mostly 32.7 µM), hits mostly inhibitors | purified FLuc-C-HiBiT enzyme, luciferin luminescence | actives 42% (n = 1,300); further: nearly all actives have a fitted effect of over 70% in size
Of the large screens only hits and unclear results are named; the others gave an inactive call (follow-up assays come after a bar, where shown). Unless noted, the call rests on the fitted dose curve; in most records, active means well fitted curve in the direction sought with a large enough effect; inconclusive means small, poorly fitted or top-dose-only effect, or another doubt; inactive means no such curve, though single readings can be large; an effect the other way counts as inactive or inconclusive.

CCc1cccc(NC(=O)Nc2cccc(-c3ccc(N4CCOCC4)nn3)c2)c1	HEK cytotox 40µM, FLuc inh-1 2µM, 3T3 cytotox inconclusive, hNpr1 antagonist inconclusive | FLuc SDR no ATP inconclusive | FLuc SDR ATP inactive | FLuc inh-2 6.2µM
COc1cccc(CN2C(=O)OC3(CCN(C(=O)C4CCC4)CC3)C2(C)c2cccnc2)c1 (stereo not given)	3T3 cytotox inconclusive
O=C(NCCN1CCOCC1)C1CCc2nnc(-c3ccc(F)cc3)n21 (stereo not given)	none (no result: FLuc inh-1, hNpr1 antagonist)
c1ccc(-c2cc3c(cn2)NCCN(Cc2ccsc2)C3)cc1	HEK cytotox inconclusive, FLuc inh-1 inconclusive, 3T3 cytotox inconclusive
O=C(Nc1cccc(-c2ccc(N3CCOCC3)nn2)c1)Nc1cc(F)ccc1F	HEK cytotox 79µM, FLuc inh-1 0.89µM, 3T3 cytotox inconclusive, hNpr1 antagonist 10µM | FLuc SDR no ATP inconclusive | FLuc SDR ATP inconclusive | FLuc inh-2 2.5µM
O=C(c1nc2cccnc2n(CCc2ccccc2)c1=O)N1CCN([S+](=O)([O-])c2cccc(C(F)(F)F)c2)CC1	3T3 cytotox inconclusive (no result: FLuc inh-1, hNpr1 antagonist)
CC1(C(=O)N2CCC(c3ccccc3)CC2)COCc2cnc(Nc3ccccc3)nc21 (stereo not given)	HEK cytotox 63.1µM, 3T3 cytotox 44.7µM, hNpr1 antagonist inconclusive
CSc1cccc(NC(=O)Nc2cccc(-c3ccc(N4CCOCC4)nn3)c2)c1	HEK cytotox 28µM, FLuc inh-1 0.79µM, 3T3 cytotox 35µM, hNpr1 antagonist inconclusive | FLuc SDR no ATP inconclusive | FLuc SDR ATP inconclusive | FLuc inh-2 1.6µM
Cn1ccnc1CN1C(=O)CO[C@H](c2ccc(NC(=O)Nc3ccccc3)cc2)[C@H]1CO	FLuc inh-1 10µM | FLuc SDR no ATP inactive | FLuc SDR ATP inactive | FLuc inh-2 inconclusive
COc1ccc(-c2cn3cc(C(=O)NCc4ccccc4)nc3s2)cc1	none (no result: FLuc inh-1, hNpr1 antagonist)
CN(CC1(C)CCOCC1)C(=O)c1cc(Cl)ccc1F	none
COc1cccc(Nc2ncc3c(n2)C(C)(C(=O)NCCN2CCOCC2)CC3)c1 (stereo not given)	HEK cytotox inconclusive, 3T3 cytotox inconclusive
COc1ccc(C)cc1NC(=O)c1ccc2c(c1)C(O)CCCCCN2C (stereo not given)	HEK cytotox inconclusive, 3T3 cytotox inconclusive
COc1ccc(-c2cn3c(n2)CO[C@@H](CNC2CCC2)C3)cc1	FLuc inh-1 56µM
O=C1CCN(C(=O)c2cccnc2)CCCC(C(=O)NCCC2=CCCCC2)CCN1 (stereo not given)	none
CC(C)(C)C(=O)NC1CN(c2ccnc3ccnn23)C1	none (no result: FLuc inh-1, hNpr1 antagonist)
O=C1CC(c2ccccc2)N(C(=O)CNC(=O)c2ccc3ccccc3n2)CCCCCN1 (stereo not given)	none
c1ccc(Nc2cc3c(cn2)CN(Cc2ccn[nH]2)CCN3)cc1	HEK cytotox inconclusive, FLuc inh-1 7.9µM, 3T3 cytotox inconclusive | FLuc SDR no ATP inactive | FLuc SDR ATP inactive | FLuc inh-2 inconclusive
c1cncc(Nc2cc3c(cn2)CN(Cc2ccn[nH]2)CCN3)c1	none (no result: HEK cytotox, FLuc inh-1, GPT2 inh, 3T3 cytotox, hNpr1 antagonist) | FLuc SDR no ATP inactive | FLuc SDR ATP inactive | FLuc inh-2 inconclusive
O=C1OC[C@@H]2CCN(Cc3ccc(F)c(F)c3)Cc3ccc(F)cc3N12	HEK cytotox inconclusive, GPT2 inh inconclusive
COCCCNC(=O)c1cn2cc(-c3cccnc3)sc2n1	3T3 cytotox inconclusive (no result: FLuc inh-1, hNpr1 antagonist)
C[C@H](C(=O)NCCN1CCOCC1)C1CC[C@@]2(C)Cc3sc(-c4ccccc4)nc3[C@@H](C)[C@@H]2[C@H]1O (stereo not given in full)	HEK cytotox inconclusive, FLuc inh-1 11µM, 3T3 cytotox inconclusive, hNpr1 antagonist inconclusive | FLuc SDR no ATP 2.2µM | FLuc SDR ATP inconclusive | FLuc inh-2 0.99µM
